# Source: PubChem BioAssay (NCI)
# Compounds without any hit were thinned out: in the full panel of roughly 83,000, 20% have a hit.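 Method: cells in 96-well plates; compound added at one concentration; 48 h incubation; percent growth measured; values under 10 scored active.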 Unmarked numbers belong to inactive results. Activity calls are given as the source filed them.
# System: BT-549 breast
# Experiment: NCI-60 one-dose screen, 48 h (100 = growth as untreated, 0 = no growth, -100 = all killed)
# Conditions: 10 µM unless noted
row,SMILES,growth
1,COc1ccc(OC)c(CCn2cncc2-c2c[nH]c3ccccc23)c1,83.8%
2,COCCCN1CC(O)=C(c2nc(-c3ccc(C)cc3)cs2)C1=N,103%
3,O=C(CCN1CCCC1)Nc1ccc2c(Nc3ccc(Br)cc3)c3ccccc3nc2c1,47.9%
4,O=C(Cn1c[n+](CC(=O)c2ccc(-c3ccccc3)cc2)c2ccccc21)Nc1cccc2cccnc12,-9.9% (active)
5,CCN1Cc2nc3sc(C)c(C)c3c(=O)n2C=C1C,-5.48% (active)
6,Cc1ccc(-n2c3c(c(-c4ccccc4)c2-c2ccccc2)C2=NCCN2C=N3)cc1,107%
7,CCCCC[n+]1ccc(SCC(=O)N(C)c2ccc(Oc3ccccc3)cc2)c2ccccc21,130%
8,CCOC(=O)[C@@H]1CCCN(S(=O)(=O)c2ccc(S(=O)(=O)N(CC)CC)c(F)c2)C1,58.5%
9,Cn1ccc2c1CC1CN(Cc3ccco3)C(=O)C1C2C(=O)O (stereo not given),110%
10,O=C(NO)c1ccc(-n2nc(-c3ccccc3)c3ccccc32)cc1,67.2%
11,COc1ccc(CC(C)=C(c2ccc(OCCN3CCCCCC3)cc2)c2ccc(OCCN3CCCCCC3)cc2)cc1,-75.9% (active)
12,Nc1n[nH]c2cccc(C#Cc3cccc(C(=O)Nc4cccc(C(F)(F)F)c4)c3)c12,84.9%
13,Cc1ccc(C(=O)/C(=C/c2ccc([N+](=O)[O-])cc2)SCc2ccc(Cl)cc2)cc1,88.9%
14,O=C(O)c1ccc2c(c1)C(=O)N(Cc1ccccc1)C2=O,98.6%
15,O=C1Nc2cc(-c3cccc(O)c3)ccc2/C1=C/c1ccc[nH]1,0.113% (active)
16,O=Cc1ccc(-c2cn3ccnc3c(-c3ccc4ncn(Cc5ccccc5)c4c3)n2)cc1,66.2%

row,SMILES,growth
1,CCc1ccc(CNc2ccc(N3CCOCC3)c(C(=O)O)c2)cc1,105%
2,CNCCOc1nc2c3cnccc3cc(-c3cc(OC)c(OC)c(OC)c3)c2c2ccncc12,-45.5% (active)
3,Nc1c(S(=O)(=O)O)cc2c3c(cccc13)C(=O)OC2=O,104%
4,Oc1ccc(C(c2ccc(O)cc2)c2ccc(Br)cn2)cc1,-42.6% (active)
5,CCCCOc1ccc(/C=N/Nc2cc(C)nc3ccc(Br)cc23)cc1,99%
6,CC1(C)NCCC[C@]2(C)[C@H]3CC(=O)[C@H]4[C@@H]5C[C@](C)(CO)CC[C@]5(C)CC[C@@]4(C)[C@]3(C)CC[C@@H]12,103%
7,N#Cc1cc(-c2nc3ccccc3s2)c(=O)n(NS(=O)(=O)c2ccccc2)c1N,98.2%
8,c1ccc2c(-c3c[nH]c4ccccc34)c3c(cc2c1)[nH]c1ccccc13,67.4%
9,O=C(/C=C(/C=C/c1csc2ccccc12)OB(F)F)/C=C/c1csc2ccccc12,4.74% (active)
10,Cc1ccc(-c2csc(NC(=O)CSc3nc(-c4ccccc4)cc(=O)[nH]3)n2)cc1,114%
11,CCCC/C=N/NC(=S)NCc1ccccc1,102%
12,COc1ccc2nc(-c3ccc(-c4noc(-c5cc(OC)c(OC)c(OC)c5)n4)cc3)[nH]c2c1,26.8%
13,Fc1ccc(-c2cn3c(nc4ccccc43)c(-c3ccccc3)n2)cc1,105%
14,CCCCOc1ccc(/C(C)=N/Nc2cc(C)nc3ccc(Br)cc23)cc1,107%
15,N#Cc1cccc(-c2ccc3c(c2)NC(=O)/C3=C\c2ccc[nH]2)c1,17.4%
16,O=C(NNc1nc2c(F)cccc2n2cccc12)c1cnccn1,38%

# System: MDA-MB-435 melanoma
# Experiment: as above
# Conditions: 10 µM unless noted
row,SMILES,growth
1,CC(C)(C)c1cc(C=O)cc(C(C)(C)C)c1O,111%
2,COc1ccc(OC)c(CCn2cncc2-c2c[nH]c3ccccc23)c1,58.9%
3,COCCCN1CC(O)=C(c2nc(-c3ccc(C)cc3)cs2)C1=N,105%
4,O=C(CCN1CCCC1)Nc1ccc2c(Nc3ccc(Br)cc3)c3ccccc3nc2c1,-88% (active)
5,O=C(Cn1c[n+](CC(=O)c2ccc(-c3ccccc3)cc2)c2ccccc21)Nc1cccc2cccnc12,7.5% (active)
6,CCN1Cc2nc3sc(C)c(C)c3c(=O)n2C=C1C,48.1%
7,Cc1ccc(-n2c3c(c(-c4ccccc4)c2-c2ccccc2)C2=NCCN2C=N3)cc1,97.8%
8,CCCCC[n+]1ccc(SCC(=O)N(C)c2ccc(Oc3ccccc3)cc2)c2ccccc21,98.1%
9,COc1cc(OC)cc(C(=O)C[n+]2cccc3cc[nH]c32)c1,99%
10,CCOC(=O)[C@@H]1CCCN(S(=O)(=O)c2ccc(S(=O)(=O)N(CC)CC)c(F)c2)C1,75.6%
11,Cn1ccc2c1CC1CN(Cc3ccco3)C(=O)C1C2C(=O)O (stereo not given),101%
12,O=C(NO)c1ccc(-n2nc(-c3ccccc3)c3ccccc32)cc1,84.7%
13,COc1ccc(CC(C)=C(c2ccc(OCCN3CCCCCC3)cc2)c2ccc(OCCN3CCCCCC3)cc2)cc1,-98.2% (active)
14,Nc1n[nH]c2cccc(C#Cc3cccc(C(=O)Nc4cccc(C(F)(F)F)c4)c3)c12,52.5%
15,Cc1ccc(C(=O)/C(=C/c2ccc([N+](=O)[O-])cc2)SCc2ccc(Cl)cc2)cc1,78.1%
16,O=C(O)c1ccc2c(c1)C(=O)N(Cc1ccccc1)C2=O,106%
17,O=C1Nc2cc(-c3cccc(O)c3)ccc2/C1=C/c1ccc[nH]1,5.05% (active)
18,O=Cc1ccc(-c2cn3ccnc3c(-c3ccc4ncn(Cc5ccccc5)c4c3)n2)cc1,87%
19,CCc1ccc(CNc2ccc(N3CCOCC3)c(C(=O)O)c2)cc1,108%

row,SMILES,growth
1,O=C(CCN1CCCC1)c1ccc([N+](=O)[O-])cc1,107%
2,CNCCOc1nc2c3cnccc3cc(-c3cc(OC)c(OC)c(OC)c3)c2c2ccncc12,-90.1% (active)
3,Nc1c(S(=O)(=O)O)cc2c3c(cccc13)C(=O)OC2=O,102%
4,Oc1ccc(C(c2ccc(O)cc2)c2ccc(Br)cn2)cc1,100%
5,CCCCOc1ccc(/C=N/Nc2cc(C)nc3ccc(Br)cc23)cc1,-4.43% (active)
6,CC1(C)NCCC[C@]2(C)[C@H]3CC(=O)[C@H]4[C@@H]5C[C@](C)(CO)CC[C@]5(C)CC[C@@]4(C)[C@]3(C)CC[C@@H]12,92.2%
7,N#Cc1cc(-c2nc3ccccc3s2)c(=O)n(NS(=O)(=O)c2ccccc2)c1N,102%
8,O=S(=O)(NCCNc1nccc(-c2c(-c3cccc(O)c3)nc3occn23)n1)c1cccc(F)c1,34.3%
9,c1ccc2c(-c3c[nH]c4ccccc34)c3c(cc2c1)[nH]c1ccccc13,-3.69% (active)
10,O=C(/C=C(/C=C/c1csc2ccccc12)OB(F)F)/C=C/c1csc2ccccc12,-18.6% (active)
11,Cc1ccc(-c2csc(NC(=O)CSc3nc(-c4ccccc4)cc(=O)[nH]3)n2)cc1,106%
12,CCCC/C=N/NC(=S)NCc1ccccc1,98.4%
13,COc1ccc2nc(-c3ccc(-c4noc(-c5cc(OC)c(OC)c(OC)c5)n4)cc3)[nH]c2c1,39.1%
14,Fc1ccc(-c2cn3c(nc4ccccc43)c(-c3ccccc3)n2)cc1,98%
15,CCNC(=O)Oc1ccc(/C(=C(\C)c2ccccc2)c2ccc(OCCN3CCCCC3)cc2)cc1,65.5%
16,CCCCOc1ccc(/C(C)=N/Nc2cc(C)nc3ccc(Br)cc23)cc1,92.8%
17,N#Cc1cccc(-c2ccc3c(c2)NC(=O)/C3=C\c2ccc[nH]2)c1,43.9%
18,O=C(NNc1nc2c(F)cccc2n2cccc12)c1cnccn1,32%
19,CN(C)CCC(=O)c1ccc([N+](=O)[O-])cc1,104%
